Shiga inhibitor = inhibitors of Shiga toxin in Vero cells | Vero cells, Shiga toxin protein synthesis inhibition reporter | inhibition, % at 38.7 µM | 9.2% of 290,000 active | AID 2315; in the data active = inhibition mostly above about 28%, no sharp cut-off; inactive = mostly below about 43%; also: 0% is about no effect
NS1 inh = influenza NS1 inhibition; 0.4% of 270,000 active; Potency, µM (series often up to 46.1 µM), inactives show top-dose activity, positive = more growth; also: potency is read from the fitted curve at half-maximal effect; actives are rising curves; nearly all actives have a fitted effect of over 50% in size
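Compounds were scored for reversing the slow growth caused by influenza A NS1 in S. cerevisiae, measured by optical density at 600 nm. Assay medium contained 2% galactose at pH 6.0; NS1-free yeast of the same strain were the positive control.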
SARS PLpro yeast = SARS-CoV PLP inhibition in yeast | S. cerevisiae expressing SARS-CoV PLpro, growth rescue | Potency, µM (series often up to 32.9 µM), without a hit: at the top dose activity, positive = growth rescue, hits mostly activators | 0.19% of 330,000 active; also: potency is read from the fitted curve at half-maximal effect; 0% is about no effect; nearly all actives have a fitted effect of over 55% in size
Cycloheximide cs = affects cycloheximide protein synthesis inhibition readout, counter-screen; AID 2314; cell reporter, cycloheximide protein synthesis inhibition counterscreen; 12% of 300,000 active; max response, %; in the data active = max response mostly above about 13%, no sharp cut-off; inactive = mostly below about 14%; also: read at 38.3 µM for the half of the compounds with a filed dose; 0% is about no effect
* hit, by the source's call; ? = inconclusive; nt = not tested or not shown; + = active, no number. Hits are enriched below; roughly 12% of the tested compounds scored in any of these assays. Unless noted, calls follow the shape of the full dose curve.

SMILES | Shiga inhibitor | NS1 inh | SARS PLpro yeast | Cycloheximide cs
C=CCOc1ccc(C(=O)Nc2ccc(OCC)cc2)cc1 | 39 | 4% | 0% | 7
CC(CCc1ccccc1)NC(=O)COC(=O)c1cccs1 (centres undefined) | -18 | -10% | 0% | 1
CCOc1ccc(-c2nc(-c3cccnc3)no2)cc1 | 23* | -6% | -14% | 31*
Cc1occc1C(=O)N1CCCC(Nc2ccc(C(C)C)cc2)C1 (centres undefined) | -3 | -156% | ? | -4
O=C(N/C(=C/c1ccc(Cl)cc1)c1nc2ccccc2[nH]1)c1ccco1 | -18 | 1% | 3% | -1
COc1ccc(/C(N)=N/OC(=O)Oc2ccccc2)cc1OC | -8 | -3% | 4% | -3
O=C(CSc1ccc(-c2ccco2)nn1)N1CCCC1 | 10 | nt | -1% | 14
COc1ccc(CNc2cc(C)ccn2)c(O)c1 | 79* | 2% | -2% | 25*
CC(/C=N\NC(=O)c1cc(C)oc1C)=C\c1ccccc1 | 19 | -10% | -37% | 22*
COC(=O)Cc1n[nH]c(=O)c2ccccc12 | -26 | 1% | 12% | -5
Cc1ccccc1CN(c1ccc(C(=O)N2CCc3ccccc3C2)cc1)S(C)(=O)=O | 10 | -5% | -5% | -1
CC(=O)Nc1ccc(NC(=O)COC(=O)[C@@H]2CCCN2C(=O)c2cccs2)cc1 | nt | nt | 4% | nt
Cc1ccc(C(=O)CN(CCC(=O)O)C(=O)c2ccncc2)cc1 | nt | nt | -20% | nt
COc1ccc(-c2nc3ccccc3nc2-c2ccc(OC)cc2)cc1 | -2 | -15% | 6% | -4
Cc1ccc(-c2nc(NCCN(C)C)c3ccccc3n2)cc1 | 80 | -20% | 0% | 18*
CCOC(=O)CN(Cc1sccc1C)C(=O)Nc1cccc(OC)c1 | 48* | 1% | 13% | 12*
Cc1onc(-c2ccccc2)c1-c1nnc(CN2CCN(S(=O)(=O)c3ccccc3)CC2)o1 | nt | nt | 4% | nt
O=C(COC(=O)CNC(=O)c1ccc(Br)o1)Nc1ccccc1OC(F)F | 4 | nt | 0% | 7
C/C(=N/NC(=O)CNC(=O)CCc1ccccc1)c1ccc(Cl)cc1 | 20 | -3% | 1% | 7.1*
Cc1ccc(C(=O)Nc2onc(C)c2C#N)cc1 | 11 | -13% | -21% | 12*
CCOc1ccc(C(=O)CCc2nc3ccccc3s2)cc1 | 62* | -64% | -6% | 22*
O=C(CN1CCN(Cc2ccc(F)cc2Cl)CC1)NCc1ccccc1 | -3 | -3% | 2% | -2
Cc1cc(N2CCCC2)nc(SCC(=O)c2ccccc2)n1 | -20 | 10% | -13% | 6
CCc1ccc(C(=O)N2CCCC2)s1 | 17 | -45% | -10% | 13
C=CCNC(=O)c1scc2c1CCCC2 | 52 | -1% | -3% | 16*
SMILES | Shiga inhibitor | NS1 inh | SARS PLpro yeast | Cycloheximide cs
CCn1cc(C(=O)NC(=S)Nc2ccccc2[N+](=O)[O-])cn1 | 58* | 8% | nt | 35*
COc1ccc(C)cc1NC(=O)CSc1nnc2ccc(-c3ccncc3)nn12 | nt | nt | 1% | nt
CCSc1nnc(NC(=O)c2csc3c2CCC(C)C3)s1 (centres undefined) | -7 | 10% | -5% | 0
O=C(CNC(=O)c1cccc(F)c1)OCCOc1cccc(Cl)c1 | nt | nt | 5% | nt
O=S1(=O)CCC(NS(=O)(=O)c2ccc3ccccc3c2)C1 (centres undefined) | 2 | 6% | 1% | -4
CCCN(CC(=O)Nc1ccccc1OC)C(=O)CCC(=O)c1ccc(OCC)cc1 | nt | nt | -3% | nt
COc1ccc(Oc2cc(Cl)nc(N)n2)cc1 | 12 | -3% | 0% | 12
Cc1ccccc1-c1nnn(Cc2ccc(F)cc2Cl)n1 | 24* | -36% | -1% | 18
Cc1ccc2cc3c(N)[nH]nc3nc2c1 | 14 | 3% | 5% | 21*
c1ccc2c(c1)nc(Nc1ccc3c(c1)OCO3)c1nnnn12 | 130* | ? | -8% | 39*
NS(=O)(=O)c1cccc(NC(=O)c2cc(=O)c3ccccc3o2)c1 | 10 | 4% | -3% | -1
CC(CNC(=O)CN1C(=O)COc2ccc(S(=O)(=O)N3CCCCC3)cc21)c1ccccc1 (centres undefined) | -1 | -7% | 0% | 6
O=C(NCCCN1CCOCC1)C(=O)N/N=C/c1ccccc1Cl | 21 | 3% | 2% | 19*
CCCSc1nsc(NC(=O)C(c2ccccc2)c2ccccc2)n1 | -6 | 17% | 4% | 10
O=C(Nc1ccc(Cl)cc1)O/N=C(\c1ccccc1)c1ccccn1 | 25 | -2% | 6% | 21*
C[C@@]12CCC[C@H](O1)[C@@H]([C@H](O)c1ccccc1)O2 | nt | nt | -3% | nt
COc1ccccc1CN1CC(C(=O)N2CCC(C(=O)c3ccccc3)CC2)CCC1=O (centres undefined) | 58* | -19% | -1% | 36*
Cc1ccc(/C=N\NC(=O)c2ccc3c(c2)OCO3)o1 | 53 | -17% | -2% | 37*
CN(C)C(=O)c1ccc(NC(=O)c2cncc(Br)c2)cc1 | + | 0% | -20% | 27
Cc1csc(SCCN2C(=O)c3ccccc3C2=O)n1 | 102* | -5% | 10% | 40*
N/C(=N\OC(=O)c1ccccc1)c1ccccn1 | -20 | -1% | -6% | -8
O=C(CN1CCCCC1)Nc1nnc(-c2ccccc2)s1 | 72* | -12% | -1% | 20*
CC1(C)CC(=O)C(C=Nc2ccccc2)=C(O)C1 | 52 | 2% | 8% | 26*
CCN(c1ccccc1)c1ncnc2c1cnn2-c1ccccc1 | 65* | -9% | -14% | 26*
CCCCc1cc(=O)oc2c(C)c(OCC(=O)N3C[C@H]4C[C@@H](C3)c3cccc(=O)n3C4)ccc12 | -3 | 6% | 5% | -5
SMILES | Shiga inhibitor | NS1 inh | SARS PLpro yeast | Cycloheximide cs
Cc1nn(CC(=O)NCCc2cccs2)c(=O)c2nn(-c3ccccc3)c(C)c12 | 19* | 18% | -4% | 22*
Cc1cc(Nc2ccc([N+](=O)[O-])cc2)nc2ccccc12 | 19 | 4% | -2% | -3
O=C(NCC1CCCO1)c1cc(-c2ccc(Cl)cc2Cl)on1 (centres undefined) | 75* | -4% | -2% | 52*
O=C(c1ccco1)N1CCc2[nH]nc(-c3ccccc3)c2C1 | -5 | 12% | 16% | -2
COc1ccc(OCC(=O)N(C)Cc2ccccc2)cc1 | 33 | -77% | 2% | 16
Cc1ccc(NC(=O)c2c(Cl)nc3ccccn23)cc1 | 114* | -1% | -6% | 37*
COc1ccc(N=Nc2c(C)n[nH]c2C)cc1 | 119* | -29% | -7% | 29*
CCN(CC(=O)Nc1ccc(NC(C)=O)cc1)C(=O)c1cccc(S(=O)(=O)N2CCCC2)c1 | nt | nt | 2% | nt
COc1ccc(N=Nc2ccc3ccccc3c2)c(O)c1 | nt | -5% | 0% | 50*
O=C(Oc1ccc(/C=N/NC(=O)c2ccco2)cc1)c1ccccc1 | nt | nt | -6% | nt
COc1ccc(OCc2cc(C(=O)NCc3nc(C)cs3)no2)c(Cl)c1 | 98* | -10% | -11% | 52*
N#Cc1ccc(S(=O)(=O)NC2CC2)cc1 | -12 | 5% | -3% | -5
CCc1ccc(C(=O)NNC(=O)c2cc(S(=O)(=O)N(C)C)ccc2N2CCCC2)cc1 | -7 | 14% | -14% | -2
CC1(C)CC(NC(=O)COc2ccccc2Cl)CC(C)(C)N1 | 95* | -1% | 1% | 28*

Screens as filed in PubChem BioAssay.
